Laboratory results: PubChem BioAssay (NCI)
Compounds without any hit were thinned out: in the full panel of roughly 83,000, 20% have a hit.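 Note: values are percent growth. 100 is the growth of untreated cells, values between 100 and 0 indicate rising inhibition; between -100 and 0 indicates cell death.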 Activity calls are given as the source filed them. Rule for the calls: active = growth percent below 10; inactive = the rest.

Columns and labels:
Test in all cases: NCI-60 one-dose screen, 48 h (100 = growth as untreated, 0 = no growth, -100 = all killed)
Conditions in all cases: 10 µM unless noted
[1] = tested on: T-47D breast
[2] = tested on: BT-549 breast
[3] = tested on: MDA-MB-435 melanoma
[4] = tested on: SW-620 colon
[5] = tested on: MCF7 breast
[6] = tested on: HCT-116 colon
[7] = tested on: HCC-2998 colon
[8] = tested on: KM12 colon

Measured: growth

Clc1ccccc1-c1cnn2cc(-c3ccccc3)cnc12
inactive: [1] 78.9% | [2] 83.1% | [3] 44.8% | [4] 76.9% | [5] 75.3% | [6] 69% | [7] 85.9% | [8] 63.8%

C=CCOC(=O)C1=C(C)N(CC)C(=O)NC1c1c(Cl)n(C)c2ccccc12 (stereo not given)
inactive: [1] 91% | [2] 102% | [3] 98.1% | [4] 101% | [5] 98.7% | [6] 90% | [7] 91.2% | [8] 85.7%

CCOC(=O)C1=C(C)/C(=C\c2[nH]c(C)c(C(=O)OCC)c2C)N=C1C
active: [4] 2.24%
inactive: [1] 66.8% | [2] 98.1% | [3] 80.6% | [5] 88.2% | [6] 74.5% | [7] 109% | [8] 81.9%

O=C(CCCCCCN1CC(=O)N2[C@H](c3ccc(Br)cc3)c3[nH]c4ccccc4c3C[C@@H]2C1=O)NO
inactive: [2] 55.1% | [3] 26.2% | [4] 20.4% | [5] 28.4% | [6] 14.8% | [7] 67.5% | [8] 60.9%
active: [1] 9.61%

CCCCNC(=O)c1cc([N+](=O)[O-])cc(C2CCCCC2)c1O
inactive: [1] 12% | [2] 36.5% | [3] 33.3% | [4] 68.6% | [5] 39.3% | [6] 27.8% | [7] 25% | [8] 39.5%

COc1ccc(N2CCN(C(=O)c3sc4nc(C)c(Br)c(C)c4c3N)CC2)cc1
inactive: [1] 79% | [2] 88.2% | [3] 98.7% | [4] 104% | [5] 81% | [6] 99% | [7] 97.1% | [8] 94%

O=C(Nc1ccc(Cl)cc1)Oc1c(Cl)c(Cl)c(Cl)c(Cl)c1Cl
inactive: [1] 84.3% | [2] 92.6% | [3] 96.5% | [4] 101% | [5] 86% | [6] 89.1% | [7] 107% | [8] 96.6%

CCOC(=O)c1nn(CC(O)c2ccccc2)c(NC(=O)Nc2cccc(F)c2)c1C (stereo not given)
inactive: [1] 90.1% | [2] 101% | [3] 99.9% | [4] 95.9% | [5] 91.3% | [6] 96.4% | [7] 98.3% | [8] 104%

CN1CCN(CCCOc2cccc3nc(Nc4ccc(F)c(F)c4)ccc23)CC1
active: [3] -81.5% | [4] -90.3% | [5] -87.6% | [6] -41.2% | [7] -83.8% | [8] -77.3%
inactive: [1] 19.4% | [2] 52.8%

Cc1ccc(N2C(=O)CCC2=O)cc1
inactive: [1] 105% | [2] 80.6% | [3] 102% | [4] 96.1% | [5] 94.6% | [6] 92.9% | [7] 108% | [8] 103%

COc1ccc(/C=C/C(=O)c2ccc(NC(=O)CSc3nc4c([nH]3)c(=O)n(C)c(=O)n4C)cc2)cc1OC
inactive: [1] 76.9% | [2] 59% | [3] 88.5% | [4] 96.2% | [5] 40.7% | [6] 59.3% | [7] 75.9% | [8] 72.3%

CC[C@]12C=CCN3CC[C@@]4(c5ccc(OC)cc5N(C)[C@H]4[C@@](O)(C(=O)OC)[C@@H]1OC(=O)CCC[P+](c1ccccc1)(c1ccccc1)c1ccccc1)[C@@H]32
active: [1] 1.08% | [3] -21.6% | [5] -3.34% | [6] 8.72% | [7] -22.5% | [8] -27.2%
inactive: [2] 11% | [4] 17.4%

C=CCn1c(SCC(=O)Nc2ccc(/C(C)=N/O)cc2)nnc1-c1cc(-c2ccc(S(N)(=O)=O)cc2)nc2ccccc12
inactive: [1] 27.4% | [2] 58.8% | [3] 67.3% | [4] 84.2% | [5] 43.3% | [6] 77.7% | [7] 101% | [8] 86.5%

O=C(NC1CC(F)C1)c1cc2cccnc2n1-c1ccc(Cl)c(Cl)c1 (stereo not given)
inactive: [1] 82.6% | [2] 101% | [3] 119% | [4] 98.4% | [5] 98.3% | [6] 94.7% | [7] 104% | [8] 98.5%

O=C(O)[C@@H](Cc1ccc2ccccc2c1)NC(=O)n1c2ccccc2c2ccccc21
inactive: [1] 70.7% | [2] 11.3% | [4] 27.3% | [5] 17.1% | [7] 21.4% | [8] 18.5%
active: [3] -53% | [6] 9.76%

CC1(C)NCCC[C@]2(C)[C@H]3CC[C@H]4[C@H]5[C@H](C(=O)/C=C/c6cccnc6)CCC[C@]5(CO)CC[C@@]4(C)[C@]3(C)CC[C@@H]12
active: [4] 7.51%
inactive: [1] 81.3% | [2] 88.2% | [3] 70.8% | [5] 22.1% | [6] 37.2% | [7] 19.7% | [8] 39.8%

Cc1nc2sc(C(=O)Nc3cccc(Br)c3C)c(N)c2cc1C(O)c1ccccc1 (stereo not given)
inactive: [1] 25.3% | [2] 28.2% | [4] 20.4% | [5] 10.9% | [7] 11.3%
active: [3] 3.98% | [6] 6.83% | [8] 5.99%

O=C1/C(=C2\SC(=S)N(C3CC3)C2=O)SC(=S)N1C1CC1
inactive: [1] 94.6% | [2] 97.5% | [3] 103% | [4] 98.4% | [5] 91.6% | [6] 100% | [7] 102% | [8] 101%

CC1(C)CC[C@]2(CO)CC[C@]3(C)[C@H](CC[C@@H]4[C@@]5(C)CCCNC(C)(C)[C@@H]5CC[C@]43C)[C@H]2[C@H]1O
inactive: [1] 88.8% | [2] 89.3% | [3] 82.7% | [4] 54.2% | [5] 55.2% | [6] 50.2% | [7] 38.2% | [8] 77.9%

CC1(C)[C@@H](O[C@@H]2OC[C@@H](O[C@@H]3O[C@H](CO)[C@@H](O)[C@H](O)[C@H]3O[C@@H]3OC[C@@H](O)[C@H](O)[C@H]3O)[C@H](O)[C@H]2O[C@@H]2O[C@H](CO)[C@@H](O)[C@H](O)[C@H]2O)CC[C@]2(C)[C@H]3CC[C@]45OC[C@@]6(CC[C@](C)(C=O)C[C@H]64)[C@H](O)C[C@@]5(C)[C@]3(C)CC[C@@H]12
active: [1] -55.7% | [2] -94% | [3] -83.8% | [4] -58.4% | [5] -59.6% | [6] -75.9% | [7] -82.1% | [8] -62%

CCN1C(=O)N(CC)C2C1NN=c1s/c(=C\c3ccc[nH]3)c(=O)n12 (stereo not given)
inactive: [1] 31% | [2] 51.2% | [4] 16.9% | [5] 17.6% | [6] 17% | [7] 33.1%
active: [3] -57% | [8] 8.23%

C[n+]1ccc(CCc2c[nH]c3ccccc23)cc1
inactive: [1] 72.6% | [2] 98.2% | [3] 104% | [4] 100% | [5] 93.2% | [6] 97.2% | [7] 92.6% | [8] 70.8%

NC(=O)c1c(NC(=O)c2cccc(C(F)(F)F)c2)sc2c1CCC(=O)C2
active: [1] -3.77% | [2] -28.2% | [3] -12.2% | [4] -12.4% | [5] 5.02% | [6] -28.2% | [8] 0.496%
inactive: [7] 16.1%

O=C(C1CCCCC1)[C@@H]1[C@]2(C(=O)NC3CCCCC32)[C@@H]2CCCN2[C@@]12C(=O)NC1CCC(Cl)CC12 (stereo not given in full)
active: [1] -69% [100 µM] | [2] -91.6% [100 µM] | [3] -91% [100 µM] | [4] -89.6% [100 µM] | [5] -51.4% [100 µM] | [6] -91.2% [100 µM] | [7] -84.8% [100 µM] | [8] -86% [100 µM]

[2H]C([2H])([2H])Oc1ccc(F)cc1/C=C/C(=O)/C=C(/C=C/c1cc(F)ccc1OC([2H])([2H])[2H])OB(F)F
inactive: [1] 54.2% | [2] 87.7% | [3] 70.8% | [4] 45.1% | [5] 37% | [6] 43.2% | [7] 114% | [8] 101%

NS(=O)(=O)c1ccc(NC(=O)/C(=C\c2ccc(Cl)cc2Cl)NC(=O)c2ccccc2)cc1
inactive: [1] 87.5% | [2] 89.1% | [3] 97.7% | [4] 104% | [5] 90.1% | [6] 97.3% | [7] 103% | [8] 102%

COc1ccc(C2=CN3CC=CC3CC2=O)cc1 (stereo not given)
inactive: [1] 75.3% | [2] 105% | [3] 96.9% | [4] 105% | [5] 93.4% | [6] 90.3% | [7] 91% | [8] 101%

Cc1ccc2c(-c3nnc(N)s3)cc(=O)oc2c1C
inactive: [1] 72.9% | [2] 101% | [3] 96.1% | [4] 97.8% | [5] 93.4% | [6] 95.6% | [7] 113% | [8] 105%

C=C(C)[C@@H]1CC[C@]2(C(N)=O)CC[C@]3(C)[C@H](CC[C@@H]4[C@@]5(C)CC[C@H](OCCC#N)C(C)(C)[C@@H]5CC[C@]43C)[C@@H]12
inactive: [1] 72.3% | [2] 97.8% | [3] 89.1% | [4] 87% | [5] 86.7% | [6] 91% | [7] 110% | [8] 89.2%

COc1ccc(N2CCC(=S)NC2=S)cc1
inactive: [1] 102% | [2] 105% | [3] 96.3% | [4] 104% | [5] 94.6% | [6] 104% | [7] 104% | [8] 101%
